# Compounds with a hit are over-represented: about 8% of the library has one in this group of screens.
# KB-3-1 cytotox – kills parental KB-3-1 adenocarcinoma cells; KB-3-1 viability, CellTiter-Glo ATP luminescence, 72 h; Potency, µM (titrated, usually from 46.1 µM), actives largely listed as cytotoxic; 1.4% of 400,000 active; AID 1347075; note: % is set by controls: 0 for no effect and ±100 for the full control effect; nearly all actives have a fitted effect of over 60% in size
#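 Viability of parental KB-3-1 cells, measured by CellTiter-Glo luminescence, followed a 72 h incubation at 37 °C with pinned compounds in phenol-red-free DMEM containing 10% FBS.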
# KB-V1 cytotox – kills drug-selected multidrug resistant KB-V1 cells; 3.4% of 400,000 active; Potency, µM (highest dose often 46.1 µM), actives largely listed as cytotoxic; KB-V1 MDR cells viability, CellTiter-Glo, 72 h; AID 1347076; note: % is set by controls: 0 for no effect and ±100 for the full control effect; nearly all actives have a fitted effect of over 60% in size
#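 Compound-treated KB-V1 multidrug-resistant cells, 72 h, 37 degrees C; viability by CellTiter-Glo. Fitted qHTS curves give the values.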
# HT1080-NT tox – kills 2HG-producing HT-1080-NT fibrosarcoma cells; HT-1080-NT fibrosarcoma viability, CellTiter-Glo ATP luminescence, 48 h; Potency, µM (series often up to 46.1 µM), for the others: at the highest dose activity, negative = less viability, most hits filed as cytotoxic; 1.6% of 360,000 active; AID 686970;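 note: NT is the 2HG producing partner of a matched IDH1 knockdown line; 0% = DMSO-treated cells and -100% = media-only wells without cells; nearly all actives have a fitted effect of over 55% in size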
#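 Fibrosarcoma NT cells, 750 per well in 5% FBS RPMI, were exposed to compound for 48 hours. Viability: CellTiter-Glo luminescence.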
# MCF10A rereplic – induces DNA re-replication in MCF 10a normal breast cells; MCF 10A DNA re-replication, Hoechst nuclear intensity, 48 h; Potency, µM (top dose mostly 46.1 µM), inactives show at the highest dose activity, positive = re-replication, usual class: activators; 2.9% of 350,000 active; AID 624296; note: % of control where 0% means no effect; nearly all actives have a fitted effect of over 50% in size
# SW480 rerep – inducers of DNA re-replication in SW480 colon cancer cells; SW480 DNA re-replication, Hoechst DNA content imaging, 48 h; Potency, µM (doses to about 46.1 µM), for the others: at the top dose re-replication activation, most hits filed as activators; 1.8% of 340,000 active; AID 624297; note: % of control where 0% means no effect; nearly all actives have a fitted effect of over 55% in size
#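 Quantitative HTS format with DMSO vehicle controls; 48 hr drug incubation at 37 C, then 40 min Hoechst staining and scanning imager measurement at 405 nm excitation.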
# HT1080 IDH1KD tx – toxicity to HT-1080 IDH1 knockdown cells (counter line) | HT-1080 IDH1 knockdown viability, ATP luminescence, 48 h | Potency, µM (titrated, usually from 46.1 µM), for inactives: at the highest dose activity, negative = toxicity, hits mostly cytotoxic | AID 686971 | 2% of 360,000 active;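 note: 0% = DMSO wells and -100% = cell-free medium wells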
#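 After a 2 h attachment period, IDH1KD HT-1080 cells took pin-transferred compound for 48 h at 37 °C; ATP-based luminescence after 10 min room-temperature reagent incubation reported viability.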
# * hit, by the source's call; i = inactive; ? = inconclusive; / = no result shown; [ ] = dose if it differs, or a comment. Calls come from the whole dose curve; as a rule, active = well fitted curve in the direction sought with a large enough effect; inconclusive = small, poorly fitted or top-dose-only effect, or another doubt; inactive = no such curve, though single readings can be large; an effect the other way counts as inactive or inconclusive. Potency is the fitted concentration of half-maximal effect.
SMILES,KB-3-1 cytotox,KB-V1 cytotox,HT1080-NT tox,MCF10A rereplic,SW480 rerep,HT1080 IDH1KD tx
COc1ccc(CCn2c(=O)[nH]c3cc(C(=O)N4CCN(c5ccccn5)CC4)ccc3c2=O)cc1OC,i,i,14.8%,-1.9%,-2.1%,0.6%
O=C1Nc2ccc(Br)cc2/C1=C/C(=O)c1ccc2c(c1)OCO2,?,?,?,3.66µM*,?,?
Cc1cccn2c(=O)c3cc(C(=O)NC4CCCCC4)n(C)c3nc12,?,?,19.9%,?,?,3.3%
CCOC(=O)C1=CNS(=O)(=O)NC1c1ccc(C)cc1 (stereo not given),i,i,17.8%,7.7%,-1.1%[9.22 µM],8.8%
Cc1nn(C)cc1C(C(=O)NC1CCCCC1)N(C(=O)Cc1cccs1)c1ccc(F)cc1 (stereo not given),i,i,2.6%,15.4%,-37.2%,21.3%
CCCCNC(=O)C1c2ccccc2OCC(=O)N1Cc1ccc2c(c1)OCO2 (stereo not given),i,i,8.5%,/,/,4.7%
Nc1nc(N)c2cc(Sc3ccc(Cl)cc3)ccc2n1,?,?,2.59µM*,/,/,5.8µM*
Nc1c(C2CCCCC2)c(=O)on1C(=O)c1ccccc1,?,i,7.3%,14.6µM*,6.1%,12.8%
CC(=Nc1ccccc1)C1=C(O)C(CC(C)C)NC1=O (stereo not given),i,23.1µM*,12.5%,5.1%,-1.4%,11.0%
Cc1ccccc1-n1nc2c(c1NC(=O)C(C)(C)C)CS(=O)(=O)C2,i,i,24.8%,4.4%,-1.8%,12.1%
COc1ccc(CNC(=O)C(=O)NCC(c2ccco2)S(=O)(=O)c2cccs2)cc1 (stereo not given),i,i,/,/,/,/
COCCNc1oc(-c2ccccc2Cl)nc1S(=O)(=O)c1ccc(C)cc1,/,/,1.8%,5.2%,-2.6%,-1.5%
Cc1cc(C)cc(NC(=O)CSCc2cc(=O)c3ccc(C)c(C)c3[nH]2)c1,i,i,/,/,/,/
O=C1C=C(c2ccccc2)C[C@H](c2cccs2)[C@H]1n1nnc([N+](=O)[O-])n1,i,16.4µM*,14.6µM*,?,2.06µM*,9.2µM*
CCOc1ccc(Br)cc1C1C(C(=O)OC)=C(N)Oc2cc(N(C)C)ccc21 (stereo not given),?,23.1µM*,11.6µM*,10.3µM*,?,14.6µM*
CN1CCN(c2ccc(CNS(=O)(=O)Cc3cccc(C(F)(F)F)c3)cc2)CC1,?,?,18.4µM*,17.6%,-4.8%,-22.2%
CCOC(=O)c1cc(CC)sc1NC(=O)COC(=O)c1ccccn1,i,i,-11.5%,?,?,-10.2%
O=C(N/N=C/c1ccc([N+](=O)[O-])o1)c1ccccc1NS(=O)(=O)c1cccs1,?,i,?,18.4µM*,?,?
CC(NCc1ccccc1Cl)C(=O)Nc1ccc(S(=O)(=O)N2CCCC2)cc1 (stereo not given),i,?,-2.7%,11.2%,-3.1%,-2.7%
COc1ccc(OC)c(C(C(=O)NCc2ccco2)N(C(=O)Cn2nnc3ccccc32)C2CC2)c1 (stereo not given),i,6.51µM*,-6.5%,-4.7%,-2.0%,3.0%
COCCCNCCC(CCC(C)C)c1ccc2c(c1)OCO2 (stereo not given),?,?,20.6µM*,0.9%,1.3%,14.6µM*
Cc1ccc(C2=NN(S(=O)(=O)c3ccccc3)C(c3ccccc3O)C2)cc1 (stereo not given),i,?,18.4µM*,152.5%,6.1%,?
Nc1ccc(-n2nc3ccccc3n2)cc1,i,?,2.3%,23.1µM*,?,-17.8%
ClC(Cl)(c1nnnn1-c1ccccc1)c1nnnn1-c1ccccc1,i,i,?,?,13µM*,6.51µM*
O=C(Nc1ccon1)Nc1ccccc1C(F)(F)F,i,i,0.8%,2.7%,-19.6%,-3.8%
SMILES,KB-3-1 cytotox,KB-V1 cytotox,HT1080-NT tox,MCF10A rereplic,SW480 rerep,HT1080 IDH1KD tx
CN(CC(=O)Nc1ccccc1C(F)(F)F)CC(=O)N1CCCCCC1,/,/,-10.1%,2.6%,0.8%,9.5%
O=[N+]([O-])c1cccc(/C=N\N=C2c3ccccc3-c3ccccc32)c1O,?,18.4µM*,2.7%,-36.1%,141.3%,5.9%
Cc1c(NC(=O)C(C)Oc2cccc(F)c2)c(=O)n(-c2ccccc2)n1C (stereo not given),i,i,-2.1%[9.24 µM],-5.2%,23.1µM*,17.9%
O=C(CSc1ncnc2c1cnn2-c1ccccc1)Nc1ccc2c(c1)OCO2,i,i,-2.8%,14.6µM*,11.4%,-0.4%
Cc1ccccc1Cn1c(=O)n(Cc2ccc(Cl)cc2)c(=O)c2cccnc21,i,i,/,/,/,/
O=C(Nc1ccc(O)c2c(=O)cc(-c3ccccc3Cl)oc12)c1ccccc1Cl,i,i,-7.7%,4.4%,33.1%,-0.1%
COc1ccc(CC(N)c2csc(NC(=O)c3ccc(OC)cc3)n2)cc1 (stereo not given),i,i,?,/,/,-22.1%
COc1ccc(Cl)cc1NC(=O)C/C(C)=N/NC(=O)c1ccccc1[N+](=O)[O-],i,?,-27.7%,-0.8%,10.3%,?
CCCC1=NN2C(=N)/C(=C\c3cc(C)n(Cc4ccccc4)c3C)C(=O)N=C2S1,i,i,-1.9%,23.1µM*,-3.6%,5.6%
Cc1ccc(NS(=O)(=O)c2ccc(Cl)c(C(=O)Nc3ccccc3-c3nc4ccccc4[nH]3)c2)cc1C,?,7.31µM*,6.51µM*,5.17µM*,8.2µM*,8.2µM*
Cc1ccc(S(=O)(=O)c2cn(C)c3cc(N4CCN(C)CC4)c(F)cc3c2=O)c(C)c1,i,i,20.6µM*,-2.2%,1.64µM*,?
O=S(=O)(c1ccc2[nH]c3c(c2c1)CCCC3)N1CCN(c2cccc(C(F)(F)F)c2)CC1,i,i,/,/,/,/
O=C(CCl)N1N=C(c2ccco2)CC1c1cccs1 (stereo not given),?,23.1µM*,?,20.6µM*,3.26µM*,23.1µM*
CCn1c(NC(=O)Nc2cccc(C)c2C)cc2sccc21,i,i,-18.2%,9.5%,0.4%,-10.7%
C[C@@H]1COC(=O)[C@@H](Cc2ccc(F)cc2)C/C=C\C[C@H](CC(=O)N(CCO)Cc2ccccc2)C(=O)N1,i,i,-0.8%,-7.7%,16.3%,-2.0%
COC(=O)C1N[C@@H]([C@@H](NC(=O)COc2ccccc2)C(=O)NCc2ccsc2)SC1(C)C (stereo not given in full),i,?,-2.6%,?,4.4%,0.3%
CCCCn1nnnc1C(c1ccccc1)N1CCN(c2ccc(C(F)(F)F)cc2[N+](=O)[O-])CC1 (stereo not given),i,?,0.2%,/,/,-0.1%
CCc1cc2cc3c(cc2nc1SCC(=O)N1CCN(C(=O)c2ccco2)CC1)OCO3,i,?,-7.3%,6.2%,-0.5%,-14.3%
